Data published in PubChem BioAssay AID1159506 (National Center for Advancing Translational Sciences (NCATS), 2015).
The full ranking holds about 59,000 sequences; the median of the read-out is about -0.00055, and the lowest 2% start at about -2. The entries come from a sample that favours the lowest values as a whole.

Assay: Identification of proteins required for the processing of the EWS-FLI1 nascent transcript;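 further: robust z of luciferase light less the median z of siRNAs with the same seed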
Conditions: TC32 Ewing sarcoma NR0B1-luc vs CMV-luc (EWS-FLI1 target promoter against control promoter), 48 h; screened at 20 nM (by protocol)
Method in brief: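 TC32 Ewing sarcoma cells carrying NR0B1-promoter or CMV-promoter luciferase reporters were reverse-transfected with single siRNAs at 20 nM, three per gene genome-wide. Luminescence was read after 48 h and normalized to non-targeting controls.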

Sequence	seed-corrected z-score
UAUCGAACCAACCAGCAUC against MFSD4A	1.1
UAUCAUCCAAAACUGUAUC against ASNSD1	0.0108
AUGGUGUCAAGAAUAAGGC against ROPN1L	1.14
ACUAGAAUCAAUAAGGAUG against TMEM243	-0.708
UCUGUUGGUACUGUGCAGG against PPA1	-1.37
AUCUUGAUAGGGACCUUGG against PRAP1	0.654
UUCCUGAUUAGUAAUGUCG against RAB5B	0.136
AGUGAUGACAUUGAUAUCG against SYDE1	1.21
UUCCUUUUGCGUCUGGAUC against ZC2HC1C	-1.55
UUCUUGAACUGUCUAAACC against CERKL	0.919
UUUGAUUUCAGCAUCUUCC against TSKS	-3.12
AUACAGAACAUAGUGGUUG against PSMD3	-1.41
UCAGUUCUUGCAGUGCACC against FAM212B	-0.229
UGAUCGAAAUGAUUUACAC against CD180	-0.034
UGAAAAGCGCUGCUUAACC against PRSS45	0.905
UAUGAUGGAGGCGUAGUUC against MYCL	0.678
UAUGCUGUCGGAUGAGUCC against ATF1	0.345
UCUGUUUCUCGCGCACUCG against COX7A1	0.0308
UCGUUUUUGACUACCAGGG against PHKB	0.853
UGACUGACACUUUCAAAGC against SHC1	-0.358
UAUCUUGAGAGGUGCCUCC against THRAP3	1
UCCGAGUCAAUACUGUAUC against UIMC1	0.162
UUUUCUUGCGUAUGAAUUC against ZNF302	0.913

Sequence	seed-corrected z-score
UCAGGAUCAAAAUCCAGUC against LTV1	-2.94
ACUGGAGAUAGUGCUGUUG against SUN2	-4.61
UUCUGUAUCUGCUCCUUGU against PFDN2	1.09
UUGGUUAUUCGAAGAGCUG against ME1	-0.246
UCUUACAUAGGUAAUUGCC against AGTR1	-0.402
UUAUGAACCCUGGAGCUCC against ADRB3	0.000803
UGCUUUUAGAAAGUCCAUG against HAUS1	-0.637
UAUUUCACCAUCUCCGAGC against MAGEF1	-2.32
UUUAGAACUGGUUAUUUUC against DEFB116	0.117
UUUCUGUUCUUACAGGUGG against SRSF5	-1.33
UAUCGGAAAGAUAGCCUGG against PTPN3	0.486
UACCGAUUUGGUAAUAUCG against LY75	-0.557
UGACUUGACUCCGAUCUGC against AP2A1	-0.384
UCUGCGGUUACUCUCCAUC against TLX1	-0.0327
AAGGUGUUCACGUAGGCUG against CLN3	-2.78
AAGGUAAACAUGUUCUCGC against TARSL2	0.287
UUCUGACUGAGAGCUAUGG against BNIP3L	-0.338
AACGGUAUUGAUGACAGCC against TMLHE	-0.307
AUACCUGCAGUGAACAUUU against ECH1	-3.28
AUAGUAAAUAAACACUGCC against RHBDL2	-2.55
UCAUUGGAUUCCAAAAUCC against ADAM18	0.186
UUCCCUUUCACGUCCAUGU against WFIKKN2	-0.0396
UGAAGAGUAAGCUCAAACC against ASIC5	-3.53

Sequence	seed-corrected z-score
UUGCGACUCAUGAAAUGGG against INO80	0.511
UUCGUAGUGGAGUGAAUCC against DHH	-0.195
UGCGUGAACCUCUUGAACA against TNFAIP2	0.027
UUGAAGACCAGGUAUUCCC against AGBL4	-0.596
UGUAGAGAUGCGGUGGUCC against BIRC5	-2.18
UGAGUUUCUUCUCCGUUCU against C11orf97	-3.81
UUCUUGUUCACUCUAAUUU against NFIC	0.384
UCAUAGUCCAGGGUAAGGC against LRP4	-1.11
AUCUGUCCAAGACAUUUGC against CHRNA7	-1.18
ACAGGAGCCACCCUAAAAG against WDR86	0.75
AAGCAUAAAAGGUUCCUGU against IRF4	0.397
AUCUGCAUAAUCCUUGUUG against COG2	-2.77
UAUGCUCCUCCCGACAAGU against HMGB1P1	0.175
AAACAGACCACCUCGUAGG against MTUS2-AS1	0.795
UAGGGUGAGAAUAGACAGG against PEX11B	0.764
UAUGCGACAAAGAAUGACU against OR4N3P	0.242
UAUAUCAUCAAGCGUAACC against TCF20	-1.21
AAAGCAGUUGGAACCGUUG against KRTAP24-1	0.448
UACAACAAUAGCCACAGCU against OR52W1	-2.15
AUCUGUAUUCUCACUAUAG against TTC23	-1.15
UUCAUGUGAACUUACAGUU against UQCRHL	0.0588
UUGACUACCAGGAAAGGCU against KRT86	-0.062
UUUCCGUCUGUCUUCUUCC against DCAF4	0.00663

Sequence	seed-corrected z-score
UCGUUUCAAAGGGCUGUGG against SAMD4A	-2.94
UACUUUUGAUGCACUAGUC against ETAA1	-1.14
UUAAUAAGACUUCAAGAUG against MYOCD	0.454
UACAAAAACGAUGGCAUCC against CCL17	-0.409
UUUCUUAUUGUUGCGGCAG against SNRPD2	-2.78
AAAGGUUCACCACAUAGCC against SORL1	-3.01
UUAGCAUGCAAAAUCGCCC against CWC22	-3.73
AAAUAUCCCAUAAUCAGUG against LYZ	-0.541
UUUCUUCCAACGCAGUCUG against MRPS23	-2.67
AAAUCUUGAUCUGUGACUC against EN2	0.225
AUCGAUUUUAAUGAACCGC against RPS4X	1.4
AAUCUUGCAAGGUUACUAC against USP33	-1.31
UCAGGGCACAGCUAUAAGG against CPAMD8	0.0569
UACUGGUAAAAGGUGUUCC against C6orf58	0.5
UCCCGUACCAAGGGUAGCU against FAM78B	0.456
UUCUCAUCACUUGUAGCCU against ANKRD36C	0.48
AAUGAAGGAACCAUUGCCC against IL18BP	1.21
UAUAGGCCUUCUACAUUGC against ROM1	1.12
ACCUCUGCAUCUCUUGUUC against TCF23	-2.43
UACUUUACGUUCUUCGAUC against PAGE4	0.246
AAUAUCAAUACGAUCUCUG against SNAP23	-0.225
UUCUUUUUCAAACAGCUCU against ISY1	-1.17
UUUAAGAUAGGCGACACUG against LMOD3	0.0486

Sequence	seed-corrected z-score
UAGGUAACCAUAGUACUCA against ISY1	-2.1
UGCAGUACUGAAGAUAACG against EOGT	-1.09
UCCAUAGCAGGAUUAUUGC against ACSL4	-4.37
UUGUUAAUCUGGUCAAUUG against GRM8	0.169
UGUAUAGAAAAAUUCACGC against CRY1	0.235
UUCAUAUAUGAGUCAAUGG against HMG20A	0.779
UCCUUUAGAACUCUCGAUC against WIPF3	0.233
UGGUAGUACACCUUGCAGC against C1orf111	-2.08
UUUGGUAUCUCCGACCACC against UCP2	0.898
UUUGUUGGUAGCGAUGCAC against MYPN	-2.09
UUAGCUGCUGGGAACACUG against IL18BP	-2.28
UAUGCGGACCAAGUUGUCU against TMEM72	0.195
AGCUUGAUCAUUCUAGUGC against FLJ36777	0.325
AGAUUGGUCAAAGCCUUUC against ZNF319	-2.3
UGAUAUAGGAGUUAGACUG against KRTAP2-2	0.0896
UGACUGUCUUGCGUAUUUC against TTC21A	0.856
UUCUUUGAUAGACUUCACC against FTMT	0.658
UCACAGAGCAGAUGGGUUC against PTPN7	-0.424
AAUGGAUCCAAAGAGGCUA against KIFC2	0.744
AGCUGUAGCACCAUCAACG against OR7G3	-1.26
AGCAGCAUCAUUCUCAUGU against LOXL4	0.376
UGAGUCAUAAGAAGGGUCU against FLI1	-6.98
UUGUUAACCAAGACAACGC against SNAPIN	0.13

Sequence	seed-corrected z-score
AUGGGUUCCAGCAACAAUC against TMEM65	0.797
AGAUAGUACACUCAUAUGG against ZNF791	-2.77
AAAAGAUGCCCAUUCAUUG against DCDC2C	1.89
ACUGGUAUUUGACAAGUCC against SGOL2	-0.0318
UCUGAUCUCACGGAUGAAG against RASEF	0.117
UGAGAGUUGAGCCUUAUCA against OR8B8	-2.36
UACGUGCCGAGUCAUCAGU against DOK4	-2.12
UACAGUCAAAGCUCCGUUC against GFI1	1.42
AUGAGUACAGACAAGGUCC against DRD1	-0.626
UGCAGGUUCAGCUUGUCUG against LGALS2	-2.58
UCUACUAUCAUUGUCCCUU against TAL1	0.0482
UCUACAUCAAUAACAGAGG against C5orf28	0.545
UUGCUUAACUACUCUGUGC against C9orf106	-11.2
UUUCAGCUAAUGCAUUUUG against VIP	-3.11
UUUCGUAUAGAGCUUCUCC against DNAJC5B	-0.0232
UAAGCGUAUCUGGAAUUAC against UGCG	0.00222
UAUCUUAUUUCAUCGUUUC against PTGS1	-0.545
UGUAUUUCCACGCGUGAGG against ZDHHC11	-0.523
